Laboratory results reported in PubChem BioAssay (Tox21).
Results filed as inconclusive are left out. Activity calls are given as the source filed them. Unless noted, calls follow the shape of the dose curve; as a rule, active = well fitted curve in the direction sought with a large enough effect in the repeat runs; inconclusive = weak or mixed curves; inactive = no such curve, though single readings can be large; an effect the other way counts as inactive or inconclusive.

Columns and labels:
[1] = qHTS assay to identify small molecule agonists of the peroxisome proliferator-activated receptor delta (PPARd) signaling pathway - cell viability counter screen (AID 743211); also: nearly all actives have a fitted effect of over 55% in size
Summary of the method: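 Following 5 h plating at 37 C and 5% CO2, PPARd UAS-bla HEK293H cells took up test compounds for 17 h. Viability was quantified by luminescence 30 min after CellTiter-Glo addition at room temperature.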

[2] = qHTS assay to identify small molecule antagonists of the peroxisome proliferator-activated receptor delta (PPARd) signaling pathway - cell viability counter screen (AID 743213); also: nearly all actives have a fitted effect of over 50% in size
Summary of the method: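 Cytotoxicity counter screen: CellTiter-Glo luminescence read 30 min after addition, in the same wells as the reporter assay. There, PPARd UAS-bla HEK293H cells (3000/well) were treated 17 h at 37 C with compound and 300 nM L165041.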

[3] = molecular target: Peroxisome proliferator-activated receptor delta (Homo sapiens) (UniProt Q03181); test: qHTS assay to identify small molecule antagonists of the peroxisome proliferator-activated receptor delta (PPARd) signaling pathway (AID 743215; active = well fitted inhibition curve with a large enough effect in the signal ratio in the repeat runs, not every such curve was filed as active; the % refers to the signal ratio;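 also: cells stimulated with agonist L165041 at 300 nM final during compound exposure; series mostly up to about 62 µM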)
Sequence of Peroxisome proliferator-activated receptor delta (Homo sapiens) (Q03181 whole entry, looked up): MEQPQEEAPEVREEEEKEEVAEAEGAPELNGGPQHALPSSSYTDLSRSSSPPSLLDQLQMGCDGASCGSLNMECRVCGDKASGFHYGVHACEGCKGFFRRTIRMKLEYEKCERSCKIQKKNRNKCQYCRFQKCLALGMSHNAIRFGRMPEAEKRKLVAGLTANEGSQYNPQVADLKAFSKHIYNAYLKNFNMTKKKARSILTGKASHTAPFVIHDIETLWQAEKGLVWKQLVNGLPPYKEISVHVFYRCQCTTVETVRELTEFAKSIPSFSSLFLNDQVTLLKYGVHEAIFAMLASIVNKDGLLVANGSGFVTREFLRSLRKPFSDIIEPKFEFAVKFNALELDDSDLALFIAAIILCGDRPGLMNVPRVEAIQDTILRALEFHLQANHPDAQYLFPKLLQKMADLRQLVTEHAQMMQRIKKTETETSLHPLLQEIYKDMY
Summary of the method: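 Read-out is beta-lactamase FRET fluorescence, measured 2 h after substrate addition at room temperature. Beforehand, UAS-bla HEK293H cells carrying the PPARd reporter were exposed to compounds with L165041 at 300 nM final for 17 h at 37 C.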

[4] = qHTS assay to identify small molecule agonists of the farnesoid-X-receptor (FXR) signaling pathway - cell viability counter screen (AID 743218); also: nearly all actives have a fitted effect of over 45% in size
Summary of the method: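 HEK 293T FXR-bla cells; 5 h pre-incubation, 16 h compound exposure at 37 C; LiveBLAzer substrate 2 h RT, then CellTiter-Glo 30 min RT, luminescence.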

[5] = molecular target: Bile acid receptor (Homo sapiens) (UniProt Q96RI1); test: qHTS assay to identify small molecule agonists of the farnesoid-X-receptor (FXR) signaling pathway (AID 743220; active = well fitted activation curve with a large enough effect in the signal ratio in the repeat runs, not every such curve was filed as active; the % refers to the signal ratio)
Sequence of Bile acid receptor (Homo sapiens) (Q96RI1 whole entry, looked up): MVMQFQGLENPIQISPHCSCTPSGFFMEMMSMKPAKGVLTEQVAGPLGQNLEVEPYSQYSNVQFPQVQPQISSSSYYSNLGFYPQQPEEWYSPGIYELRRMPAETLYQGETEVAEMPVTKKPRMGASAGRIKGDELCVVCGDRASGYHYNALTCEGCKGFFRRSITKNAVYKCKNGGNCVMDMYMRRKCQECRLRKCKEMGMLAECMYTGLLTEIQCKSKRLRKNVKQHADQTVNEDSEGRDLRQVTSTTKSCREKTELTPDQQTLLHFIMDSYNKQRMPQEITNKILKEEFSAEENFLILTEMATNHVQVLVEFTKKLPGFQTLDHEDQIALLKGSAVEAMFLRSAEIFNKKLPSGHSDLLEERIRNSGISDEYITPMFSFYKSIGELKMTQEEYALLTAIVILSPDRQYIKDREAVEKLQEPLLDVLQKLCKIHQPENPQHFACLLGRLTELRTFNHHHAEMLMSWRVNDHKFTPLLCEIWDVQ
Summary of the method: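 Beta-lactamase reporter under UAS control in GeneBLAzer FXR HEK 293T cells (5000/well) measured with LiveBLAzer FRET substrate after 2 h at room temperature. Compound exposure lasted 16 h at 37C.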

[6] = qHTS assay to identify small molecule antagonists of the farnesoid-X-receptor (FXR) signaling pathway - cell viability counter screen (AID 743221; active = well fitted cell-killing curve with a large enough effect in the repeat runs, not every such curve was filed as active; also: nearly all actives have a fitted effect of over 50% in size)
Summary of the method: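 Compound effects on cell number were measured as CellTiter-Glo luminescence in HEK 293T cells expressing FXR-UAS-bla, after 16 h at 37 C with 50 uM CDCA (final).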

[7] = molecular target: Vitamin D3 receptor (Homo sapiens) (UniProt P11473); test: qHTS assay to identify small molecule agonists of the vitamin D receptor (VDR) signaling pathway (AID 743222; calls by dose curve)
Sequence of Vitamin D3 receptor (Homo sapiens) (P11473 whole entry, looked up): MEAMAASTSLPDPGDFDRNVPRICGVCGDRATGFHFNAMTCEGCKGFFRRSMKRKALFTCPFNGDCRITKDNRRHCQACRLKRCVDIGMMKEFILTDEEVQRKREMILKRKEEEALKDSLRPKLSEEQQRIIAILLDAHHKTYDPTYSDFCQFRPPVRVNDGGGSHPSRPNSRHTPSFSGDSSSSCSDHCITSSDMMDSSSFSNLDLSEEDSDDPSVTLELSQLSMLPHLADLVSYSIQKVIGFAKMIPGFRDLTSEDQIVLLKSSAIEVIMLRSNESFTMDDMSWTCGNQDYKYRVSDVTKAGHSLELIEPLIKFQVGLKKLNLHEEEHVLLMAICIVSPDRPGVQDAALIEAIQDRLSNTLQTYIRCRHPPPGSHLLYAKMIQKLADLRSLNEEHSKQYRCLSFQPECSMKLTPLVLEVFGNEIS
Summary of the method: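 VDR-bla cells, 2,000/well; 4 h preincubation 37C; cpd (DMSO) 16 h; LiveBLAzer B/G substrate 2 h RT; fluorescence intensity read.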

[8] = molecular target: Vitamin D3 receptor (Homo sapiens) (UniProt P11473); test: qHTS assay to identify small molecule antagonists of the vitamin D receptor (VDR) signaling pathway (AID 743223; active = well fitted inhibition curve with a large enough effect in the signal ratio in the repeat runs, not every such curve was filed as active; the % refers to the signal ratio)
Summary of the method: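 Beta-lactamase activity in VDR-bla cells is measured by FRET substrate fluorescence (2 h, room temperature) after cells spend 16 h at 37C with test compound and 3 nM final 1alpha,25-dihydroxyvitamin D3.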

[9] = qHTS assay to identify small molecule agonists of the vitamin D receptor (VDR) signaling pathway - cell viability counter screen (AID 743224); also: series mostly up to about 63 µM; nearly all actives have a fitted effect of over 50% in size
Summary of the method: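 Luminescence from CellTiter-Glo, read after 30 min at room temperature, reports viability of VDR-bla cells treated with compounds for 16 h at 37C in the wells used for the beta-lactamase FRET read.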

[10] = qHTS assay to identify small molecule agonists of the NFkB signaling pathway (AID 1159509; active = well fitted curve in the direction sought with a large enough effect in the signal ratio in the repeat runs, not every such curve was filed as active; the % refers to the signal ratio; also: series mostly up to about 61 µM)
Summary of the method: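 ME-180 NFkB-bla, 2,000 cells/well, overnight plating; cpd pinned in DMSO, 5 h 37 C; B/G FRET substrate 1.5 h RT; ex 405, em 460/530 nm.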

[11] = qHTS assay to identify small molecule agonists of the NFkB signaling pathway - cell viability counter screen (AID 1159515; calls by dose curve; also: series mostly up to about 61 µM; nearly all actives have a fitted effect of over 55% in size)
Summary of the method: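 Luminescence from CellTiter-Glo (30 min, room temperature) gives viability, measured in the same wells as the beta-lactamase reporter read. Cells were NFkB-bla ME-180, 2,000 per well, treated 5 hr with compounds.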

[12] = qHTS assay to identify small molecule agonists of the endoplasmic reticulum stress response signaling pathway (AID 1159516; active = well fitted activation curve with a large enough effect in the signal ratio in the repeat runs, not every such curve was filed as active; the % refers to the signal ratio)
Summary of the method: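 Read-out is beta-lactamase cleavage of a FRET substrate (405 nm excitation; 460 and 530 nm emissions) in ESRE-bla HeLa cells after a 5 hr compound exposure at 37 C. Substrate incubation ran 2 hr at room temperature.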

[13] = qHTS assay to identify small molecule agonists of the endoplasmic reticulum stress response signaling pathway - cell viability counter screen (AID 1159517; calls by dose curve;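 also: HeLa cells carrying an ER stress response element beta-lactamase reporter; series mostly up to about 61 µM; nearly all actives have a fitted effect of over 50% in size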)
Summary of the method: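 CellTiter-Glo was added to wells already read for beta-lactamase FRET, and luminescence was recorded 30 min later. Cells: ESRE-bla HeLa, 1,500 per well, compound exposure 5 hr at 37 C.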

[14] = qHTS assay to identify small molecule antagonists of the retinoid-related orphan receptor gamma (ROR-gamma) signaling pathway - cell viability counter screen (AID 1159520); also: nearly all actives have a fitted effect of over 50% in size; also: potency is read from the fitted curve at half-maximal effect
Summary of the method: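 Tet-on ROR gamma CHO cells (1,000/well) were plated 4 hr, given compounds in DMSO for 2 hr at 37 C, then induced with 1 uM final doxycycline for 16 hr. Viability was read as ATP by CellTiter-Glo luminescence after 30 min.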

[15] = molecular target: Nuclear receptor ROR-gamma (Homo sapiens) (UniProt P51449); test: qHTS assay to identify small molecule antagonists of the retinoid-related orphan receptor gamma (ROR-gamma) signaling pathway (AID 1159521; also: nearly all actives have a fitted effect of over 50% in size; also: potency is read from the fitted curve at half-maximal effect)
Summary of the method: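 Screening format: cell-based luciferase reporter in CHO cells with doxycycline-inducible RORγ. Compound pre-exposure lasts 2 h, doxycycline is 1 uM final, induction runs 16 h at 37 C, and ONE-Glo luminescence is read.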

[16] = qHTS assay to identify small molecule agonists of the AP-1 signaling pathway - cell viability counter screen (AID 1159525; calls by dose curve; also: nearly all actives have a fitted effect of over 55% in size)
Summary of the method: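 ME-180 AP-1-bla, 2500 cells/well, Opti-MEM + 0.5% dialyzed FBS; overnight 37 °C; cpd 15-pt titration, 5 h 37 °C; CellTiter-Glo 30 min RT; luminescence read; normalised to TOAB and DMSO controls.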

[17] = molecular target: Peroxisome proliferator-activated receptor delta (Homo sapiens) (UniProt Q03181); test: qHTS assay to identify small molecule agonists of the peroxisome proliferator-activated receptor delta (PPARd) signaling pathway (AID 743212; calls by dose curve)
Summary of the method: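 A PPARd-bla HEK293H line with beta-lactamase under an Upstream Activator Sequence is treated with compounds at 37 C. Substrate loading for 2 h at room temperature precedes the fluorescence measurement.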

[18] = molecular target: Bile acid receptor (Homo sapiens) (UniProt Q96RI1); test: qHTS assay to identify small molecule antagonists of the farnesoid-X-receptor (FXR) signaling pathway (AID 743217; active = well fitted inhibition curve with a large enough effect in the signal ratio in the repeat runs, not every such curve was filed as active; the % refers to the signal ratio)
Summary of the method: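 HEK 293T FXR-UAS-bla, 5000 cells/well; compound + CDCA 50 uM final; 16 h, 37 °C; B/G FRET substrate 2 h RT; fluorescence.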

[19] = qHTS assay to identify small molecule antagonists of the vitamin D receptor (VDR) signaling pathway - cell viability counter screen (AID 743225); also: nearly all actives have a fitted effect of over 50% in size
Summary of the method: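 In this counter screen, VDR-bla HEK 293T cells receive test compound plus 3 nM final calcitriol for 16 h at 37C. Room-temperature steps of 2 h with the beta-lactamase substrate, then 30 min with CellTiter-Glo, precede the luminescence read.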

[20] = qHTS assay to identify small molecule agonists of the AP-1 signaling pathway (AID 1159526; calls by dose curve)

Measured: Potency

Nc1ccc(Oc2ccc(N)c(N)c2)cc1
inactive: [1] | [2] | [3] | [4] | [5] | [6] | [7] | [8] | [9] | [10] | [11] | [12] | [13] | [14] | [15] | [16]

CN(CCCN1c2ccccc2CCc2ccccc21)CC(=O)c1ccc(Cl)cc1
inactive: [17] | [2] | [3] | [18] | [4] | [5] | [6] | [7] | [8] | [9] | [19] | [10] | [11] | [12] | [13] | [15] | [16]
active: [14] 29.8 µM

C[C@@H](N)C(=O)O
inactive: [17] | [2] | [4] | [8] | [19] | [10] | [11] | [12] | [13] | [14] | [15] | [16]

Cc1c(N)cccc1N
inactive: [1] | [17] | [2] | [3] | [4] | [6] | [7] | [8] | [9] | [19] | [10] | [11] | [12] | [13] | [14] | [15] | [20]

O=C(Cl)c1cccc([N+](=O)[O-])c1
inactive: [1] | [17] | [2] | [3] | [18] | [4] | [5] | [6] | [8] | [9] | [10] | [11] | [12] | [13] | [14] | [16] | [20]

COC(=O)C(C)O (stereo unspecified)
inactive: [1] | [17] | [2] | [3] | [18] | [4] | [5] | [6] | [7] | [9] | [19] | [10] | [11] | [12] | [13] | [14] | [16] | [20]

Cc1ccccc1C(=O)Nc1ccc(C(=O)N2CCCC(O)c3cc(Cl)ccc32)c(C)c1 (stereo unspecified)
inactive: [2] | [4] | [5] | [6] | [7] | [19] | [10] | [11] | [12] | [13] | [14] | [15] | [16]

O=Cc1ccc(F)c(Br)c1
inactive: [1] | [17] | [2] | [3] | [4] | [6] | [7] | [8] | [9] | [19] | [10] | [11] | [12] | [13] | [14] | [15] | [20]

CCC(=O)Nc1ccc(O)cc1
inactive: [1] | [17] | [2] | [3] | [18] | [4] | [5] | [6] | [7] | [8] | [9] | [19] | [10] | [11] | [12] | [13] | [14] | [16] | [20]

CCN(CC)CCOc1ccc(Cc2ccccc2)cc1
inactive: [17] | [3] | [19] | [10] | [11] | [12] | [13] | [14] | [15] | [16]

CC(C)NC[C@@H](O)COc1cccc2ccccc12
inactive: [18] | [4] | [5] | [6] | [7] | [8] | [9] | [19] | [10] | [11] | [12] | [13] | [14] | [15] | [16]

NNS(=O)(=O)c1ccc(Oc2ccc(S(=O)(=O)NN)cc2)cc1
inactive: [1] | [17] | [2] | [3] | [18] | [4] | [5] | [7] | [8] | [9] | [19] | [10] | [11] | [12] | [13] | [14] | [16] | [20]

CCOC(=O)C(Br)c1ccccc1 (stereo unspecified)
inactive: [1] | [2] | [3] | [4] | [9] | [19] | [10] | [11] | [12] | [13] | [14] | [15] | [20]

O=[N+]([O-])c1nccn1CO[C@@H](CO)[C@H](O)CO
inactive: [1] | [17] | [2] | [3] | [18] | [4] | [5] | [6] | [9] | [19] | [10] | [11] | [12] | [13] | [14] | [15] | [20]

C=CC1CO1 (stereo unspecified)
inactive: [1] | [2] | [4] | [6] | [7] | [9] | [19] | [10] | [11] | [12] | [13] | [14] | [15] | [20]

CC[C@H]1CC[C@H](NCc2cc3c(cc2OC)[C@H]2C[C@H]2C(=O)N3C)[C@H](c2ccccc2)N1
active: [15] 30.6 µM
inactive: [17] | [4] | [19] | [10] | [11] | [12] | [13] | [14] | [16]

CC(C)C(=O)OC/C=C/c1ccccc1
inactive: [1] | [17] | [3] | [4] | [5] | [6] | [7] | [8] | [9] | [19] | [10] | [11] | [12] | [13] | [14] | [15] | [20]
